Where “and” joins values, the source holds several entries; their conditions need not be identical. Equal values may be shown once. Inconclusive results are not listed. For some of these results: Entries with a potency or affinity are not part of this list. Calls of active or inactive are those of the source. Unless noted, no stated cut-off is given here; in the data, active means parasite load remaining mostly below about 12% (no sharp cut-off); inactive means mostly above about 10%.
Columns and labels:
[1] = blockers of polyQ-driven CASP3 activation – cell-based (AID 1583); conditions: polyglutamine-induced caspase-3 activation, cell assay; stronger effect = higher value;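 tested at 10 µM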
[2] = yeast 75Q aggregation reduction – 75Q-TubU reporter (AID 1593); conditions: Yeast 75Q polyglutamine aggregation reporter
[3] = restoration of touch response, mutant HTT neurons – whole organism, C. elegans mechanosensory neurons, N-terminal huntingtin (AID 1599); conditions: C. elegans polyQ-huntingtin mechanosensory neurons, stronger effect = higher value
[4] = blockers of cytochrome c efflux from mitochondria – biochemical, purified mitochondria (AID 1603); conditions: stronger effect = lower value;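 further: mouse liver mitochondria challenged with calcium chloride; signal normalized to the plate average as 100%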
[5] = polyglutamine aggregate formation blockers (AID 1604); conditions: polyglutamine-induced protein aggregation inhibition assay; stronger effect = higher value; tested at 2.5 µM
[6] = rescue of PC12 cells from polyQ htt toxicity – LDH release (AID 1610); conditions: PC12 mutant huntingtin toxicity, final LDH at 4 uM, stronger effect = lower value
[7] = glutamate transport activators, MN-1 cells, MN-1 cell line (AID 1612); conditions: MN-1 motor neuron cells, stronger effect = higher value;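 further: tested at 1 µM final; 0% = mean of DMSO vehicle wells on each plate; positive means more glutamate uptake than control and negative means less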
[8] = 75Q-TubH aggregate inhibition, S. cerevisiae, yeast (AID 1616); conditions: S. cerevisiae 75Q-TubH polyglutamine aggregation suppression; stronger effect = higher value
[9] = P. berghei load reduction in hepatocytes – cell-based, HepG2, luciferase luminescence, HepG2 viability, primary screen (AID 624349);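 further: 100% = mean of DMSO negative control wells on the same plate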; conditions: P. berghei liver stage in HepG2, luciferase luminescence, concentration not given here; parasite load remaining: stronger effect = lower value; viability: measured here: HepG2 viability without parasites
[10] = target: 6-phosphogluconate dehydrogenase, decarboxylating (Homo sapiens) (UniProt P52209); assay: inhibition of human phosphogluconate dehydrogenase – biochemical, recombinant enzyme, NADPH absorbance, primary screen (AID 1159550;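 active means at least 20% inhibition of 6-phosphogluconate dehydrogenase activity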); conditions: recombinant 6PGD, NADPH absorbance 341 nm; at 10 µM; stronger effect = higher value
[11] = test system: Aerobactin synthetase IucA (Klebsiella pneumoniae hvKP1); assay: IucA enzyme inhibition, primary screen, biochemical, Spectrum library (AID 1346200; call rule not given here;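 further: 100% = wells without compound and 0% = wells lacking enzyme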); conditions: malachite green pyrophosphate, A620, at 8 µM, stronger effect = lower value
[12] = growth inhibition of DIPG cells – cell-based, MIPE4.0 library, CellTiter-Glo luminescence, qHTS (AID 1347066; cut-off not given, nearly all actives have AC50 up to about 30 µM;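 further: cells exposed to compound for 48 hours before readout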); conditions: SU-DIPG-VI viability, CellTiter-Glo ATP luminescence
[13] = target: ATP-dependent translocase ABCB1 (Homo sapiens) (UniProt P08183); assay: P-glycoprotein substrate transport blockade – cell-based (AID 377; in the data active means fluorescence slope change above about 50%); conditions: MDR1-expressing cells, fluorescent substrate accumulation slope; stronger effect = higher value; concentration not given here
[14] = compounds altering viability of human ES cells (AID 493140; call rule not given here;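 further: cells exposed to compounds for four days before counting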); conditions: human embryonic stem cell survival screen; stronger effect = higher value
[15] = viability loss with induced miR-34 in A549 – imaging, A549 dox-inducible miR-34, nuclei and caspase counts, primary screen (AID 1347080;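 active means compounds whose cell count with miR-34 switched on is under 0.7 times the count with it off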); conditions: A549 miR-34 inducible, Hoechst nuclei count, 48 h
[16] = MELAS cybrid and Rieske KO viability enhancers – cell-based, MELAS cybrids, Rieske KO mouse fibroblasts, CellTiter-Glo, primary screen (AID 1508586;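 active means mean z-score across replicates of 1.96 or higher in either the MELAS or the Rieske mutant cell line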;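 further: z relative to plate mean and SD of compound and empty wells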); conditions: low glucose
[17] = target: NAD(+) hydrolase SARM1 (Homo sapiens) (UniProt Q6SZW1); assay: blocking NAD cleavage by SARM1 SAM-TIR – cell lysate, NAD-Glo luminescence (AID 1508614;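 active means compound whose remaining NAD level is above about 45 nM, limit read from the data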); conditions: SAM-TIR HEK293T lysate NADase, at 1 µM, stronger effect = higher value
[18] = target: Mitogen-activated protein kinase 7 (Homo sapiens) (UniProt Q13164); assay: Gal4-ERK5 driven luciferase induction – cell-based, HTS, primary screen (AID 1508626;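 active means luciferase signal above three times the same-plate solvent-only control wells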;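 further: luciferase driven by Gal4-ERK5 fusion binding five Gal4 sites before minimal TATA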); conditions: HeLa Gal4-ERK5 transactivation, 18 h, at 5 µM, stronger effect = higher value
[19] = measured here: relative caspase fold change +Dox/-Dox
[20] = measured here: total cells with miR-34 induction, stronger effect = lower value
[21] = measured here: total cells without miR-34 induction

Sequence of 6-phosphogluconate dehydrogenase, decarboxylating (Homo sapiens) (P52209 whole entry, looked up): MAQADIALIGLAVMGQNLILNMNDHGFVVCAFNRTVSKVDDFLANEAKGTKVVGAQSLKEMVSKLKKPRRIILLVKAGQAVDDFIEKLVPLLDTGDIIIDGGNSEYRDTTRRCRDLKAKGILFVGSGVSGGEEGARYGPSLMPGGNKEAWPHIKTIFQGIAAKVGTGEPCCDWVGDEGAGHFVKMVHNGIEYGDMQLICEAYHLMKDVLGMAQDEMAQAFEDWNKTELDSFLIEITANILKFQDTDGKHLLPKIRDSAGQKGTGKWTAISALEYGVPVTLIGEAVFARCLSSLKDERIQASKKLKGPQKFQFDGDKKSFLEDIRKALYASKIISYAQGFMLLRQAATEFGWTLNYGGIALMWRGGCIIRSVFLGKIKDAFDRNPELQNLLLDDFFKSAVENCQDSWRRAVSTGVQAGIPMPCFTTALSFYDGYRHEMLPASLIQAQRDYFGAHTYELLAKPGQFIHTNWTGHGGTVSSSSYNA
Sequence of ATP-dependent translocase ABCB1 (Homo sapiens) (P08183 whole entry, looked up): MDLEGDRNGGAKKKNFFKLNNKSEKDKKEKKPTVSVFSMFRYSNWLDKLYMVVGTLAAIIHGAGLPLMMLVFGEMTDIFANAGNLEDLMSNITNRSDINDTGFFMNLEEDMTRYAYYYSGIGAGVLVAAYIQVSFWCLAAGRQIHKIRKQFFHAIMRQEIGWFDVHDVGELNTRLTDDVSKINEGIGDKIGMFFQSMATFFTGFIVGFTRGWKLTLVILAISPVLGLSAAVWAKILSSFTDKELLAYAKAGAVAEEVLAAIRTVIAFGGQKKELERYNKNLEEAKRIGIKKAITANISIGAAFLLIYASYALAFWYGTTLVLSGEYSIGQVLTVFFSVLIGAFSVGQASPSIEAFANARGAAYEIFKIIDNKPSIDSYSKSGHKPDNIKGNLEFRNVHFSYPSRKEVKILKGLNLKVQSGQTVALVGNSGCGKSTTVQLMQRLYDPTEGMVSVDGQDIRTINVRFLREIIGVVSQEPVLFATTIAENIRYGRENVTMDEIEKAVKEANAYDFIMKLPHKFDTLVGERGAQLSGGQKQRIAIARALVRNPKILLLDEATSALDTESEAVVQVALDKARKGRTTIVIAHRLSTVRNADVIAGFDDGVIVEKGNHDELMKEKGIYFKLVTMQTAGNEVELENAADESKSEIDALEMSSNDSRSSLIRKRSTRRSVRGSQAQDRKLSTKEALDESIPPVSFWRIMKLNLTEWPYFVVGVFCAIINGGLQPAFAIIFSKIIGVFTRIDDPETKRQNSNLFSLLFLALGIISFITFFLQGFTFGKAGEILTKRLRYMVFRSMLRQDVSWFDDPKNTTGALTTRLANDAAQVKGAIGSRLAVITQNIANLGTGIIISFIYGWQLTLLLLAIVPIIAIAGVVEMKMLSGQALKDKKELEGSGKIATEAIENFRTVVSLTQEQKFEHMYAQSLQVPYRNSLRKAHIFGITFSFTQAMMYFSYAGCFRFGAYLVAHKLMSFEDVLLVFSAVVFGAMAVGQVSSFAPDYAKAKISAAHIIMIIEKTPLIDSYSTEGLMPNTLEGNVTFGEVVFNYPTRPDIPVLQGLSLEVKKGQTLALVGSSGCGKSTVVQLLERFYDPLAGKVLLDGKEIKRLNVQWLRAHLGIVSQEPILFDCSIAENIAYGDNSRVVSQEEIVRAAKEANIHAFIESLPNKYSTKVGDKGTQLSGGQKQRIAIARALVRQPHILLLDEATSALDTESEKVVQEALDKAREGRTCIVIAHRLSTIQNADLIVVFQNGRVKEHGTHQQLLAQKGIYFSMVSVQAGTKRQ
Sequence of Mitogen-activated protein kinase 7 (Homo sapiens) (Q13164 whole entry, looked up, the tested form may be a part): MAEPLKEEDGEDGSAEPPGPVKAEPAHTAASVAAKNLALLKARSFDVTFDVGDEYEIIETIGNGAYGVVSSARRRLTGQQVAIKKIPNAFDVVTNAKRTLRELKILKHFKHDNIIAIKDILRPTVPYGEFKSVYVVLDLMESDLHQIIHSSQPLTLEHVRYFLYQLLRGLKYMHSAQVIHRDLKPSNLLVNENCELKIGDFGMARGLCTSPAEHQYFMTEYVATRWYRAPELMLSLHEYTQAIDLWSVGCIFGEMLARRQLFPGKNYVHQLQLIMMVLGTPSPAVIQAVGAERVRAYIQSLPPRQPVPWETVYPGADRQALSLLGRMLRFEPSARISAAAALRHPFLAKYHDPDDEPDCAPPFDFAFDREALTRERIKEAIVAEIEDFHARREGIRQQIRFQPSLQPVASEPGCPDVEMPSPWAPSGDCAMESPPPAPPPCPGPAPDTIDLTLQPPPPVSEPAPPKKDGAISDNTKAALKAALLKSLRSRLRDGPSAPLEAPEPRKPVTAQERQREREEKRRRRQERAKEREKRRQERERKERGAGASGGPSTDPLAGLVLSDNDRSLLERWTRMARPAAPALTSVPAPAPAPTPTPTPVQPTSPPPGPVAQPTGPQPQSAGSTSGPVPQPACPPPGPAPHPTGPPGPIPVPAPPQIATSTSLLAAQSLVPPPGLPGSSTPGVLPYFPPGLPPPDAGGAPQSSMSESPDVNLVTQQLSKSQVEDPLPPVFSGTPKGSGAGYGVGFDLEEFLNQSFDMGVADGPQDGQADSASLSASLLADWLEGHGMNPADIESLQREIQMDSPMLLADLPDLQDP
Sequence of NAD(+) hydrolase SARM1 (Homo sapiens) (Q6SZW1 whole entry, looked up, the tested form may be a part): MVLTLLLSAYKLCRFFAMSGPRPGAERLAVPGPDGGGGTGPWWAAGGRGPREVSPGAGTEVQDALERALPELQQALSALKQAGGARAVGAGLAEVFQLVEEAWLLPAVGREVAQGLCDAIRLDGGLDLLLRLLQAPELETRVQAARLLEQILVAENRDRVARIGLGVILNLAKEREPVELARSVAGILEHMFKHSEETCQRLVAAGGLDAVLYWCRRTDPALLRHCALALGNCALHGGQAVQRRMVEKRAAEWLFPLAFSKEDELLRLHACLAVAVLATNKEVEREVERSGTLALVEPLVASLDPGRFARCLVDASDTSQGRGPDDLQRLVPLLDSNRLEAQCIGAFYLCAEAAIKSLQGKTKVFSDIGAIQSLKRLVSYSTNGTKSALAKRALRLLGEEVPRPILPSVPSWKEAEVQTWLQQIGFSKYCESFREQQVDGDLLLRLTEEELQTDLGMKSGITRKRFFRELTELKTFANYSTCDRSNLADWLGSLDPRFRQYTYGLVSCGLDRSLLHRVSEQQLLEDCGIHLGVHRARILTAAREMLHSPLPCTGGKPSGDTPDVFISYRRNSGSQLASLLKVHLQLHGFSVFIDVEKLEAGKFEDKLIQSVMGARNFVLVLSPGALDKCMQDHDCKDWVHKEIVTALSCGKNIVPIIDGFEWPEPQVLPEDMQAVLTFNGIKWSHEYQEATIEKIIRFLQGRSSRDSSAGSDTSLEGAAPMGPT

CC(=O)Oc1ccc(Cl)c2cccnc12
inhibition [1]: 11.4% | score [2]: 0.08 | rescue above control [3]: 7.46 | cytochrome c release ratio [4]: 1.44 | inhibition of aggregation [5]: 87.2% | normalised LDH release [6]: 1.08 | glutamate uptake change [7]: 14.2% | aggregation suppression score [8]: 0.0401 | parasite load remaining [9]: -5% (inactive) | viability [9]: 65.2% | inhibition [10]: -4.5% (inactive) | activity remaining [11]: 124% (inactive)

CCCCCC[C@H]1C(=O)O[C@H](C)[C@H](NC(=O)c2cccc(NC=O)c2O)C(=O)O[C@@H](C)[C@@H]1OC(=O)CC(C)C
inhibition [10]: 3.85% (inactive) | AC50 [12]: 1.32 µM (active)

C[C@]12CCC(=O)C=C1C=C[C@@H]1[C@@H]2CC[C@@]2(C)[C@H]1CC[C@@]2(O)CCC(=O)O
fluorescence slope change [13]: 75% (active) | survival [14]: 19.2 (inactive) | parasite load remaining [9]: 48.7% (inactive) and 84.2% (inactive) | viability [9]: 45.8% and 86.3% | inhibition [10]: -4.06% (inactive) | fold change ([15]; stronger effect = lower value): 0.935 (inactive) | fold change [15, 19]: 1.18 | cell count [15, 20]: 8420 | cell count [15, 21]: 9010 | z-score ([16]; MELAS cybrid survival, CellTiter-Glo 48 h, stronger effect = higher value): 0.754 (inactive) | z-score ([16]; Rieske KO mouse fibroblast survival, CellTiter-Glo 72 h): 0.299

C[CH2][Hg][S]c1ccccc1C(=O)O
fluorescence slope change [13]: -19.9% (inactive) | inhibition [1]: 67.3% | score [2]: -0.03 | rescue above control [3]: 0 | cytochrome c release ratio [4]: 0.71 | inhibition of aggregation [5]: 18.2% | glutamate uptake change [7]: 8.21% | aggregation suppression score [8]: -0.00186 | parasite load remaining [9]: 82.3% (inactive) and 0.045% (inactive) | viability [9]: 62% and 0.315% | inhibition [10]: 17.7% (inactive) | activity remaining [11]: -3.51% (active) | fold change ([15]; stronger effect = lower value): 1.62 (inactive) | fold change [15, 19]: 0.728 | cell count [15, 20]: 630 | cell count [15, 21]: 389 | remaining NAD [17]: 10 nM (inactive) | luciferase signal [18]: 44 AU (inactive)

From PubChem BioAssay
